Measurements from PubChem BioAssay AID922 (National Center for Advancing Translational Sciences (NCATS), 2007).
Records with an inconclusive call do not appear. Calls of active or inactive are those of the source. The call rests on the fitted dose curve; in most records, active means well fitted inhibition curve with a large enough effect in the signal ratio, with a control signal flat; inconclusive means small, poorly fitted or top-dose-only effect, or effect the other way; inactive means flat fitted curve, though single readings scatter; the % refers to the signal ratio.

Assay: Confirmation Concentration-Response Assay for Identification of Small Molecule Antagonists of Stat Signaling Pathway
Conditions: SIE-bla cells, IL-6 stimulated, beta-lactamase ratio, 5 h; series mostly up to 38.3 µM
Description: NIH Molecular Libraries Screening Centers Network [MLSCN] NIH Chemical Genomics Center [NCGC] MLSCN Grant: None NCGC Assay Overview: This assay is a retest of actives identified from the Stat signaling pathway assay (PubChem AID 446). The Stat assay is cell-based and measures Interleukin 6 (IL-6) mediated modulation of a beta-lactamase reporter gene controlled by a STAT inducible element (SIE-bla cells, Invitrogen). IL-6 is a cytokine that signals via the JAK/STAT pathway and is implicated in cancer and inflammation. SIE-bla cells are induced by IL-6 at 40 pM EC50 and inhibited by the pan JAK inhibitor, 2-(1,1-Dimethylethyl)-9-fluoro-3,6-dihydro-7H-benz[h]-imidaz[4,5-f]isoquinolin-7-one, at approximately 10 nM IC50. Plated cells were incubated overnight and on the following day, stimulated with 40 pM IL-6 for 5 hrs. The assay was stimulated with an EC50 of IL-6 to retest inhibitors of STAT signaling.
NCGC Assay Protocol Summary: Cells were trypsinized, washed in assay medium (AM, OPTI MEM with 0.5% fetal bovine serum, 0.1 mM nonessential amino acids, 1 mM sodium pyruvate, 10mM HEPES pH 7.3, 100U/ml penicillin, and 100 ug/ml streptomycin) and suspended at […] in AM. Approximately 2500 cells in 5 uL/well was dispensed into 1536-well plates and the cells were incubated overnight at 37 C. 23 nL of compound were delivered by a pin tool and 1 uL of IL-6 (40 pM final concentration in AM) was added. After plates were incubated at 37 C for 5 hrs, 1uL of detector mix (LiveBLAzerTM, Invitrogen) was added, the plates incubated at room temperature for 2.5 hrs, and fluorescence intensity at 460 and 530 nm emissions was measured at 405 nm excitation by an Envision (Perkin Elmer).

Compound | Potency
CCN(CC)CCNC(=O)c1cc(S(C)(=O)=O)ccc1OC | inactive
CN(C)S(=O)(=O)c1ccc2c(c1)/C(=C/c1cc3c([nH]1)CCCC3)C(=O)N2 | 2.51 µM (active)
Cn1c(NCc2ccccc2)nc2c1c(=O)n(Cc1ccc(Br)cc1)c(=O)n2C | 15.8 µM (active)
O=C(O)c1c(Br)c(Br)c(Br)c(Br)c1C1c2ccc(O)cc2Oc2cc(O)ccc21 | 7.94 µM (active)
NS(=O)(=O)c1ccc(N=Nc2cc3ccccc3c(C(=O)O)c2O)cc1 | 6.31 µM (active)
NCCSc1nc2ccccc2s1 | 7.94 µM (active)
C=C1C(=O)O[C@@H]2[C@H]3O[C@]3(C)CCC=C(C)CC[C@@H]12 | 7.94 µM (active)
COc1cc(/C=C\C(=O)N2CCCCC2=O)cc(OC)c1OC | 12.6 µM (active)
CCOC(=O)c1[nH]c2cc3c(cc2c1NC(=O)CN1CCc2ccccc2C1)OCO3 | 15.8 µM (active)
CC1CCN(CC[S-])CC1.O.O.[Cl][Pt] | 25.1 µM (active)
COc1cccc2c1[C@H](CO)N1[C@H](C#N)[C@@H]3C[C@H](C(=O)O)[C@@H]([C@@H]1C2)N3C | 10 µM (active)
CCCCSc1nc(N)c(C#N)c(-c2cccs2)c1C#N | 15.8 µM (active)
O=C(Nc1ccc(N2CCN(C(=O)c3ccccc3)CC2)c(Cl)c1)c1ccc(Br)o1 | 10 µM (active)
CSc1ncnc2c1ncn2CC(=O)[C@H]1CC[C@H]2[C@H]3CCC4=CC(=O)CC[C@@]4(C)[C@@H]3CC[C@@]12C | 2.51 µM (active)
O=C1C(SCCO)=C(SCCO)C(=O)c2ccccc21 | 6.31 µM (active)
ClC(=Nc1cccc2ccccc12)N(c1ccccc1)c1ccccc1 | inactive
CCC(=O)Nc1nc(C)c(Oc2ccccc2)c(=O)[nH]1 | inactive
O=C(O)CCc1c2ccc(=O)c(O)c-2oc2c(O)c(O)ccc12 | 10 µM (active)
OCc1ccncc1.OCc1ccncc1.[Cl][Pt]([Cl])([Cl])[Cl] | 10 µM (active)
C=C1C(=O)O[C@@H]2[C@@H]1CC/C(C)=C\CC[C@@]1(C)O[C@H]21 | 25.1 µM (active)
COc1ccc(C[C@@H]2C(=O)N[C@H](C)C(=O)N(C)[C@@H]3Cc4ccc(cc4)Oc4cc(ccc4O)C[C@H](C(=O)N[C@@H](C)C(=O)N[C@H](C)C(=O)N2C)N(C)C3=O)cc1 | 0.199 µM (active)
OC[C@@H]1CCC[C@H](n2cnc3c(=S)nc[nH]c32)O1 | inactive
O=C1Nc2ccc(I)cc2/C1=C/c1cc(Br)c(O)c(Br)c1 | 12.6 µM (active)
